# From PubChem BioAssay (NCI)
# Compounds without any hit were thinned out: in the full panel of roughly 83,000, 20% have a hit.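 Single-dose data. Exposure time 48 hours. Values below 10 considered active.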 Values without a mark were called inactive. The source made the active and inactive calls.
# How the values were obtained:
# Test in all cases: NCI-60 one-dose screen, 48 h (100 = growth as untreated, 0 = no growth, -100 = all killed)
# Details in all cases: 10 µM unless noted
# NCI-H23 lung = system: NCI-H23 lung
# NCI-H226 lung = system: NCI-H226 lung
# NCI-H322M lung = system: NCI-H322M lung
# HOP-62 NSCLC = system: HOP-62 NSCLC
# NCI-H460 lung = system: NCI-H460 lung
# HOP-92 NSCLC = system: HOP-92 NSCLC
# NCI-H522 lung = system: NCI-H522 lung
# A549/ATCC NSCLC = system: A549/ATCC NSCLC
# 786-0 renal = system: 786-0 renal
# COLO 205 colon = system: COLO 205 colon
# DU-145 prostate = system: DU-145 prostate
# K-562 leukemia = system: K-562 leukemia
# MALME-3M melanoma = system: MALME-3M melanoma
# MDA-MB-231 breast = system: MDA-MB-231 breast
# RXF 393 renal = system: RXF 393 renal
# SF-268 CNS = system: SF-268 CNS
# SF-295 CNS = system: SF-295 CNS
# SF-539 CNS = system: SF-539 CNS
# UACC-257 melanoma = system: UACC-257 melanoma
# M14 melanoma = system: M14 melanoma
SMILES,growth (NCI-H23 lung),growth (NCI-H226 lung),growth (NCI-H322M lung),growth (HOP-62 NSCLC),growth (NCI-H460 lung),growth (HOP-92 NSCLC),growth (NCI-H522 lung),growth (A549/ATCC NSCLC),growth (786-0 renal),growth (COLO 205 colon),growth (DU-145 prostate),growth (K-562 leukemia),growth (MALME-3M melanoma),growth (MDA-MB-231 breast),growth (RXF 393 renal),growth (SF-268 CNS),growth (SF-295 CNS),growth (SF-539 CNS),growth (UACC-257 melanoma),growth (M14 melanoma)
O=C1Nc2cc(-c3cccc(O)c3)ccc2/C1=C/c1ccc[nH]1,4.68% (active),73.9%,21.8%,14%,4.52% (active),30.9%,3.76% (active),17.7%,15%,83.7%,33.8%,5.66% (active),16.1%,-15.8% (active),-39.8% (active),15.4%,19.3%,-48.7% (active),46%,16.9%
O=S(=O)(NCCNc1nccc(-c2c(-c3cccc(O)c3)nc3occn23)n1)c1cccc(F)c1,97.9%,105%,97.3%,121%,95.9%,93%,81.1%,92.6%,91.5%,30.1%,104%,70.8%,4.35% (active),69.4%,91.6%,93.1%,106%,111%,39.7%,35.9%
COc1ccc(/C=C2\Oc3cc(OCCCCCN4CCCCC4)ccc3C2=O)cc1OC,78.6%,83.1%,97.9%,97.4%,59.2%,54.4%,89.9%,88.7%,84.4%,98.5%,89.6%,-54.6% (active),83.7%,86.7%,76.3%,87.2%,98.6%,81.1%,87.4%,89.1%
O=C(c1nnc(Nc2ccccc2Br)o1)c1c[nH]c2ccccc12,88.1%,85.6%,94.6%,79.2%,99.2%,97.9%,98.2%,88.2%,103%,98.9%,107%,112%,105%,88.9%,125%,105%,108%,104%,92.6%,92.5%
Cc1ccc(NC(=O)Cc2ccc(/C=C/C(=O)c3ncc[nH]3)cc2)cc1,41.6%,89.7%,63.9%,43.4%,7.31% (active),82%,43.6%,62.1%,29.7%,49.2%,16%,8.84% (active),96.3%,56.6%,52.7%,24.7%,24%,-14.8% (active),83.4%,82.5%
COc1ccc(NC(=O)c2cc(NCc3cc(O)ccc3O)ccc2O)cc1,90.4%,97%,91.1%,101%,87.2%,106%,-0.814% (active),78.7%,107%,113%,97.4%,73.1%,108%,79.1%,91.2%,80.8%,115%,86.8%,76.3%,95.1%
O=c1ccc(-c2nc(N3CCOCC3)c3ccccc3n2)c[nH]1,93.9%,91.7%,92.3%,99.6%,103%,103%,98.9%,97%,97.1%,106%,93.6%,116%,99.4%,88.4%,103%,88.1%,90.5%,93.5%,124%,93.3%
CNC(=O)c1cc(Cn2nc(C)c(NC(=O)Nc3ccc(Cl)c(C(F)(F)F)c3)c2C)ccn1,97.8%,96.6%,94.5%,93.4%,100%,106%,71.5%,70%,100%,99.9%,101%,112%,98.5%,91.8%,102%,98%,95.5%,94%,79%,97.5%
Nc1nc(Nc2ccccc2SSc2ccccc2Nc2nc(N)nc(-c3cccs3)n2)nc(-c2ccsc2)n1,59.5%,85.2%,90.6%,-41.2% (active),55.9%,104%,85.3%,18.4%,93.6%,97.8%,95.1%,80.9%,106%,75.8%,109%,79.6%,-53.4% (active),105%,101%,96.5%
COc1ccc(CNCCN2C(=O)c3ccc4c5c(ccc(c35)C2=O)C(=O)N(CCNCc2ccc(OC)c(OC)c2OC)C4=O)c(OC)c1OC,-42.8% (active),-13.7% (active),-1.94% (active),20%,-21.2% (active),5.62% (active),-78% (active),-39.9% (active),8.05% (active),-10.9% (active),-41.7% (active),-10.8% (active),-73% (active),-8.31% (active),-32.3% (active),-2.06% (active),-44.8% (active),-47.7% (active),-85.1% (active),-58.3% (active)
O=S(=O)(Nc1ccc(-n2cnc3cc(-c4ccc(O)cc4)ccc32)cc1)c1ccccc1,99.8%,92.1%,93%,102%,95.1%,130%,50.8%,77.2%,101%,136%,105%,65.4%,100%,85.1%,103%,78.4%,87.9%,67.3%,106%,85.1%
O=C(Nc1cccc(C(=O)N2CCc3ccc(Cl)cc32)c1)c1ccco1,62.4%,60.2%,65.2%,42.4%,15.8%,74.1%,17.8%,38.3%,40.5%,27.5%,67.8%,13.9%,40.9%,44.9%,39.9%,55.9%,30.8%,26.8%,52.2%,18.2%
CC(=O)N1N=C(c2ccc(-n3ccc(C(F)(F)F)n3)c(F)c2)CC1c1ccc[nH]1 (stereo not given),100%,106%,110%,112%,103%,130%,77.2%,104%,102%,122%,109%,91.9%,102%,105%,116%,104%,98.8%,102%,96.4%,102%
O=C(CCN1CCCC1)Nc1ccc2c(NCCc3ccccc3)c3ccccc3nc2c1,-40.2% (active),-19.8% (active),-19% (active),-9.1% (active),-64.8% (active),-14.5% (active),-33.4% (active),-5.65% (active),-12.4% (active),-37.5% (active),-23.3% (active),-17.1% (active),-92.6% (active),-32.5% (active),-47.9% (active),-55% (active),-2.88% (active),-67.2% (active),-8.54% (active),-61.8% (active)
O=C1c2ccc3c4c(ccc(c24)C(=O)N1CCCNCc1ccccc1F)C(=O)N(CCCNCc1ccccc1F)C3=O,-53% (active),-51.9% (active),-83.5% (active),-29.7% (active),-55.2% (active),-14.2% (active),-92.5% (active),-91.2% (active),-40.1% (active),-46% (active),-91.9% (active),-28.2% (active),-72.2% (active),-7.55% (active),-87.9% (active),-65.1% (active),-67.7% (active),-65.5% (active),-98.6% (active),-60.8% (active)
CCOc1cccc(-c2nc(N)nc(Nc3ccccc3SSc3ccccc3Nc3nc(N)nc(-c4cccc(OCC)c4)n3)n2)c1,43.8%,68%,85.1%,-0.309% (active),35.6%,97.2%,90.8%,-10.8% (active),84.9%,109%,83.9%,68.9%,97%,51.7%,92.4%,25.1%,5.56% (active),93.2%,118%,69.4%
